# Source: PubChem BioAssay
# Assay: inhibitors of PAF-induced NFkB signaling in CF airway cells, dose response, cell-based, uHTS hits, panel, cytotoxicity readout (AID 624344)
# Details: CF bronchial epithelial cells, PAF-induced NFkB reporter inhibition, with PAF, run 2; at 79 µM (top of the series) unless noted
row,SMILES,inhibition [%]
1,CC(C)c1nc(NCCO)c(C#N)c2c1CCCC2,103
2,COc1ccc2[nH]c3c(c2c1)CCNC3=O,103
3,Cc1nc2sc(C(N)=O)c(N)c2c(C)c1CC(=O)c1ccccc1,80.3
4,O=C(Nc1nc2ccc(F)cc2s1)C1CCN(S(=O)(=O)c2cc([N+](=O)[O-])ccc2Cl)CC1,112
5,Cc1[nH]nc2ncc(C(=O)c3ccccc3O)cc12,92.1
6,COc1ccc(-c2cn[nH]c2-c2ccc(O)cc2O)cc1,112
7,COc1ccc2cc(C(N)=O)c(=Nc3ccc(C)cc3)oc2c1,75.7
8,COc1cccc(-c2nnc3sc(C4CCCCC4)nn23)c1,104
9,COc1ccc(-c2cn[nH]c2-c2ccc(OC)cc2O)cc1,112
10,FC(F)(F)c1nnc2c(Sc3ccc(Cl)cc3)nc3ccccc3n12,109
11,c1cc2[nH]snc2c2nc(C3CC3)nc12,118
12,COc1ccc2[nH]c3c(c2c1)CC(C)NC3=O (stereo not given),112
13,CC(=O)c1cccc(NC(=O)Nc2cccnc2)c1,93.2
14,O=[N+]([O-])c1ccc2ncnc(N3CCN(Cc4ccc5c(c4)OCO5)CC3)c2c1,91.3
15,Cn1c(Oc2ccc(Cl)cc2)c(C=O)c2ccccc21,109
16,CCN(CC)S(=O)(=O)c1ccc(NC(=O)Nc2cccc(C(F)(F)F)c2)cc1,99.2
17,OCCCNc1ncnc2scc(-c3ccc(Cl)cc3)c12,103
18,Cn1nnnc1Sc1ncnc2scc(-c3ccc[nH]3)c12,61.6
19,Cc1c(C=O)c(C=O)c(C)n1Cc1ccccc1,103
20,Clc1cncc(Cl)c1N/N=C/c1ccncc1,118

row,SMILES,inhibition [%]
1,CCN1CCN(Cc2ccc(NC(=O)c3ccc(C)c(NC(=O)C(=O)c4c[nH]c5ccccc45)c3)cc2C(F)(F)F)CC1,112
2,CCn1c(Oc2ccccc2F)nc2c1c(=O)n(C)c(=O)n2C,96.5
3,COc1cccc(NC(=O)Nc2nnc(CC(=O)NCc3ccccc3)s2)c1,83.7
4,CCOc1ccc(-n2c(C)c(C(C)=O)c3cc(O)ccc32)cc1,88.2
5,CC(C)Nc1ncnc2ccc(Br)cc12,104
6,Cc1[nH]nc2nc(SCC(=O)NCCC3=CCCCC3)n(-c3ccc(Br)cc3)c(=N)c12,111
7,Cc1cc(N2CCOCC2)c2c(N)c(Br)cc(C)c2n1,97.8
8,Clc1cccc(Nc2ncnc3ccc(Br)cc23)c1,104
9,Cc1cccc(CNc2ncnc3ccc(-c4ccoc4)cc23)c1,106
10,Cn1c(=O)c2c(nc(Oc3ccc4ccccc4c3)n2C)n(C)c1=O,81.7
11,O=C(Nc1cccc2[nH]ncc12)c1ccc(F)cc1,95.5
12,CN1CCN(c2ncnc3scc(-c4ccccc4Cl)c23)CC1,100
13,COc1ccc(Cc2nnc(SCc3ccc([N+](=O)[O-])cc3)o2)cc1,97.4
14,NC(=O)N/N=C/c1c(Sc2nnnn2-c2ccccc2)nc2ccccn2c1=O,105
15,CCc1c(C)nc2ccc(Br)cc2c1SCCC#N,113
16,COc1ccc(-c2cc(=O)oc3c(C)c(OC(=O)c4cccs4)ccc23)cc1,93
17,Cc1ccc2nc(C(F)(F)F)c(C#N)c(N)c2c1,106
18,C=C(C)COc1ccc(-c2[nH]ncc2-c2ccc(OC)cc2)c(O)c1,105
19,CC(C)CN=C(NS(=O)(=O)c1ccccc1)C(Cl)(Cl)Cl,112
20,Oc1ccc(CCNc2ncnc3ccc(Cl)cc23)cc1,106
